The target of assay [1] is Calcium and integrin-binding protein 1 (Homo sapiens) (UniProt Q99828). As to the kind of experiment: Validation qHTS for Identification of Calcium Integrin Binding protein 1 (CIB1) Competitor (AID 1508618). In outline: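 CIB1-GST (1 uM final) in 5 mM HEPES pH 7.4, 125 mM NaCl, 5 mM CaCl2, 0.01% Tween20 was preincubated 15 min at room temperature with compound (up to 114 uM), then FITC-alphaIIb peptide (100 nM) added for 15 min; fluorescence polarization read.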
(In qHTS, concentration-response curves come from the screen itself.)

For assay [2] the target is unchanged. As to the kind of experiment: Primary qHTS for Identification of Calcium Integrin Binding Protein 1 (CIB1) Competitor (AID 1508620). Also: potency is read from the fitted curve at half-maximal effect. In outline:
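Fluorescence polarization competition: CIB1-GST (1 uM final) preincubated with compound 15 min at room temperature, then FITC-labeled alphaIIb peptide (100 nM final) added for another 15 min. Polarization read at Ex 480/Em 540.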

The nature of assay [3]: Primary qHTS for small molecule stabilizers of the endoplasmic reticulum resident proteome: Secreted ER Calcium Modulated Protein (SERCaMP) assay (AID 1508630). Summed up:
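GLuc-SERCaMP-expressing SH-SY5Y cells, pretreated 16 h with compound, are challenged with thapsigargin to empty ER calcium stores; after 4 h, coelenterazine is added directly to the medium and luminescence is imaged.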

Assay [4] is described as follows: A High-Content qHTS Against Drug Library for the Identification of Small Molecules that Inhibit DYT1 Early Onset Primary Dystonia-Associated Cell Pathology (AID 1645839; calls by dose curve; also: series mostly up to about 46 µM). In outline:
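Readout: %pathology, the punctate EGFP-TorsinA distribution from imaging, as the primary channel and cell count as the toxicity counterscreen. HEK293 Flp-In cells expressing delE TorsinA were induced with tetracycline and treated with compound for 48 h.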

Assay [5] deals with Cytochrome P450 2D6 (Homo sapiens) (UniProt P10635). As to the kind of experiment: Cytochrome P450 family 2 subfamily D member 6 (CYP2D6) small molecule antagonists: luciferase biochemical (cell-free) qHTS assay (AID 1645840; active = well fitted curve in the direction sought with a large enough effect in the repeat runs; an effect the other way counts as inactive or inconclusive; also: nearly all actives have a fitted effect of over 55% in size; also: potency is read from the fitted curve at half-maximal effect). Summed up:
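P450-Glo luminescent screen: recombinant CYP2D6 enzyme–proluciferin substrate mix preincubated with compound 10 min at room temperature, then NADPH regeneration added for 1 h at room temperature. Detection reagent added for 20 min; luciferin light read as relative luminescence units.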

A short description of assay [6]: Primary qHTS for inhibitors of La Crosse Virus (LACV) - induced cell death in SH-SY5Y cells (AID 1508616).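 Also: top concentration of the series differs between compounds; higher means more rescue of cells from virus-induced death.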 Summed up: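 Protection against LACV-induced cell death is scored in SH-SY5Y cells exposed to compounds and virus (0.01 MOI) for 6 days. Data normalized to virus-infected DMSO wells and virus-free DMSO wells.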
Assay [7] has as its target Calcium and integrin-binding protein 1 (Homo sapiens) (UniProt Q99828). The assay can be described thus: Confirmatory qHTS for Identification of Calcium Integrin Binding Protein 1 (CIB1) Competitor (AID 1508617). Also: potency is read from the fitted curve at half-maximal effect; nearly all actives have a fitted effect of over 65% in size. In outline:
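Fluorescence polarization competition: CIB1-GST (1 uM final) in 5 mM HEPES pH 7.4, 125 mM NaCl, 5 mM CaCl2, 0.01% Tween20 preincubated 15 min RT with compound (up to 114 uM), then FITC-alphaIIb peptide (100 nM) added, 15 min RT.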

Assay [8] can be described thus: Counterscreen qHTS for small molecule stabilizers of the endoplasmic reticulum resident proteome: GLuc-NoTag assay (AID 1508627).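 Also: SH-SY5Y cells given compound then 100 nM thapsigargin to empty ER calcium; series mostly up to about 76 µM.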 Summed up: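 SH-SY5Y cells stably expressing constitutively secreted GLuc (no SERCaMP tag) were pre-incubated 5 h, treated with compound for 19 h, then 100 nM thapsigargin for 4 h at 37C; medium GLuc read by coelenterazine luminescence.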
On the technique in general: The purpose of a counterscreen is to sort out artefacts and off-target activity.

A short description of assay [9]: Confirmatory qHTS for small molecule stabilizers of the endoplasmic reticulum resident proteome: Secreted ER Calcium Modulated Protein (SERCaMP) assay (AID 1508628).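 Also: SH-SY5Y cells given compound 16 h then thapsigargin 100 nM for 4 h; series mostly up to about 76 µM; nearly all actives have a fitted effect of over 40% in size.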 The source says:
Assay Provider: Brandon K. Harvey Ph.D.
National Institute on Drug Abuse, National Institutes of Health, Baltimore, MD
Endoplasmic reticulum (ER) dysregulation is associated with human pathologies including neurodegenerative, cardiovascular, muscular, and diabetic conditions. Maintenance of ER calcium is critical for functions of the ER and its depletion can lead to loss of ER resident proteins, in a process termed exodosis. Therapeutic compounds capable of attenuating the redistribution of ER proteins under pathological conditions may slow or stop disease progression. To identify such compounds, we performed a quantitative high-throughput screen (qHTS) using the SERCaMP assay, which monitors secretion of ER resident proteins triggered by calcium depletion.
SERCaMP was initially developed as a reporter of ER calcium homeostasis using a Gaussia luciferase with a modified signal peptide and carboxy-terminus (GLuc-SERCaMP), modifications that confer secretion of the reporter in response to ER calcium depletion (Henderson et al., 2014). The assay was used to screen 9,501 compounds, including a collection of drugs approved by the FDA (US), EMA (EU), NHI (Japan), and HC (Canada) regulatory agencies (Huang et al., 2011). Since the SERCaMP reporter reflects the exodosis phenomenon (Trychta et al., 2018a), compounds identified in the screen have the potential to prevent exodosis by different mechanisms such as stabilizing ER calcium or augmenting ERS retrieval.
1. Henderson, M.J., Wires, E.S., Trychta, K.A., Richie, C.T., and Harvey, B.K. (2014). SERCaMP: a carboxy-terminal protein modification that enables monitoring of ER calcium homeostasis. Mol Biol Cell 25, 2828-2839.
2. Huang, R., Southall, N., Wang, Y., Yasgar, A., Shinn, P., Jadhav, A., Nguyen, D.T., and Austin, C.P. (2011). The NCGC pharmaceutical collection: a comprehensive resource of clinically approved drugs enabling repurposing and chemical genomics. Sci Transl Med 3, 80ps16.
3. Trychta, K.A., Back, S., Henderson, M.J., and Harvey, B.K. (2018a). KDEL Receptors Are Differentially Regulated to Maintain the ER Proteome under Calcium Deficiency. Cell Rep 25, 1829-1840 e1826.
SEQUENCE No. (1, 2, 3, etc.); […] (e.g., Cells, Incubation, Reagent, etc.); VALUE and DESCRIPTION.
1; Reagent; 5 uL; 1000 SH-SY5Y cells per wells
3; Compound; 23 nL; Control inhibitor / compound library
5; Reagent; 100 nM; Thapsigargin
7; Reagent; 1 uL; 0.5x coelenterazine
8; Detection; Luminescence; ViewLux imaging system
NOTES (numbers refer to sequence above)
1; SH-SY5Y human neuroblastoma cells stably expressing GLuc-SERCaMP (SH-SY5Y-GLuc-ASARTDL) cells were seeded in 1,536 well white tissue culture treated plates (Corning, Cat# 7464) in DMEM-high glucose-sodium pyruvate (ThermoFisher Scientific, Cat #10569) supplemented with 10% bovine growth serum (Hyclone), 10 U/ml penicillin (Gibco), 10 ug/ml streptomycin (Gibco), and 20 mM HEPES.
2; Assay plates were incubated for 5 hour at 37C in a humidified incubator containing 5% CO2. […]
7; Gaussia luciferase in the medium was measured by adding 1 ul of 0.5x coelenterazine (final concentration 0.07x) prepared in Gaussia Luciferase Glow Assay Buffer (Pierce), without addition of the Cell Lysis Buffer Reagent.
8; Luminescence was measured using a ViewLux […] CCD imaging system (Perkin Elmer) equipped with clear filters. […]

Molecules are shown by their SMILES. Inconclusive results are not listed. Values without a mark were called inactive. Active and inactive are the calls of the source. Unless noted, calls follow the shape of the dose curve; as a rule, active = well fitted curve in the direction sought with a large enough effect; inconclusive = small, poorly fitted or top-dose-only effect, or another doubt; inactive = no such curve, though single readings can be large; an effect the other way counts as inactive or inconclusive.

Chain of Calcium and integrin-binding protein 1 (Homo sapiens) (Q99828 whole entry, looked up): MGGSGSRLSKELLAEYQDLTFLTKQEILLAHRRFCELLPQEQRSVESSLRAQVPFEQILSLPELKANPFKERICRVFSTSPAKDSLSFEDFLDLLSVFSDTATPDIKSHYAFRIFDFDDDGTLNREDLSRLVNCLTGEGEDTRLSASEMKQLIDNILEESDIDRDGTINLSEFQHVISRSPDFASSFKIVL
Chain of Cytochrome P450 2D6 (Homo sapiens) (P10635 whole entry, looked up): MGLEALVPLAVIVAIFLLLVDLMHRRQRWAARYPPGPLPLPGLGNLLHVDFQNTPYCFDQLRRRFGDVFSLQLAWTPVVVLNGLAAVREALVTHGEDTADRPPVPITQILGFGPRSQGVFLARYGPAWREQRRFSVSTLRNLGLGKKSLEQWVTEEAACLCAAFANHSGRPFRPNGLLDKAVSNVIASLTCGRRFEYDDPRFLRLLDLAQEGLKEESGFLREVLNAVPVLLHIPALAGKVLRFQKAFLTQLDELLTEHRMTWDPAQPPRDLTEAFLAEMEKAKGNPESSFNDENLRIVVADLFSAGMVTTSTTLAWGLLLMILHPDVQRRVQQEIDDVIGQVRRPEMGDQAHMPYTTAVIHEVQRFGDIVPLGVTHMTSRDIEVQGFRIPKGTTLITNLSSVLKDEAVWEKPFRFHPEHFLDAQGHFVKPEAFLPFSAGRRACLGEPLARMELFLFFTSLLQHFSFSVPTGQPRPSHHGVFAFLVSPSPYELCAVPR

As to `Clc1ccc(Cn2c(CN3CCCC3)nc3ccccc32)cc1`, the outcome in [1] was inactive. Moreover, the Potency entry in assay [2], in [3] and in [4] was “inactive” in each case. Also, in assay [5], the Potency is 309 nM (active).

In the case of `C[N+](C)(C)CCCCCC[N+](C)(C)C`, the call in assay [6] and in assay [1] was inactive. Also, the Potency result in assay [3], in assay [4] and in [5] was “inactive” in each case.

As for `C=C1C(=O)[C@@]23C(CC[C@@H]1[C@H]2O)[C@@]12CO[C@]3(O)[C@@H](O)[C@@H]1C(C)(C)CC[C@@H]2O` (stereo partly specified), the Potency in [7] was 25.1 µM (active); in [2], 44.7 µM (active). Further, the Potency entry in assay [3] was “inactive”.

As for `CCN(CC)C(=O)c1ccc(O)c(OC)c1`, the outcome in [1] was inactive. In addition, the Potency entry in assay [2], in assay [3], in [4] and in assay [5] was “inactive” each time.

As to `COc1cccc([C@@H](C)NCCCc2ccccc2Cl)c1`, the Potency entry in [2] is “inactive”.

`O=C1NCC2(CCN(CCc3ccccc3)CC2)O1`: the result in assay [1] was inactive. Moreover, the Potency result in assay [2], in assay [3] and in assay [4] was “inactive” in each case.

On to `CCN(CC)CCOC(=O)c1ccc(N)cc1`, for which, in assay [1], the outcome was inactive. Besides, the Potency result in assay [2], in [8], in assay [9], in assay [3] and in assay [4] was “inactive” in each case.

Take `CC(=O)O[C@]1(C(C)=O)CC[C@H]2[C@@H]3C=C(Cl)C4=CC(=O)[C@@H]5C[C@@H]5[C@]4(C)[C@H]3CC[C@@]21C`: the result in [1] was inactive. Besides, the Potency result in assay [2], in assay [3], in assay [4] and in [5] was “inactive” throughout.

Take `CN(C)CCC(c1ccccc1)c1ccccn1` (stereo unspecified): the outcome in [6] and in [1] was inactive. Besides, the Potency entry in assay [8], in [9], in assay [3] and in assay [4] was “inactive” in each case.

Turning to `CO[C@H]1C[C@@H]2CC[C@@H](C)[C@@](O)(O2)C(=O)C(=O)N2CCCC[C@@H]2C(=O)O[C@H]([C@H](C)C[C@@H]2CC[C@H](OC(=O)C(C)(CO)CO)[C@H](OC)C2)CC(=O)[C@H](C)C=C(C)[C@@H](O)[C@@H](OC)C(=O)[C@H](C)C[C@H](C)C=CC=CC=C1C`, the Potency result in assay [2] is “inactive”.

Turning to `O=C(Nc1cc(Cl)cc2c1[nH]c1cnccc12)c1cccnc1`, the Potency entry in [2] is “inactive”.

Consider `Oc1ccc(C2CCN(c3ccnc4ccccc34)CC2)cc1O`, for which, in assay [2], the Potency entry was “inactive”.

For the molecule `CC[C@H]1OC(=O)[C@H](C)[C@@H](O[C@H]2C[C@@](C)(OC)[C@@H](O)[C@H](C)O2)[C@H](C)[C@@H](O[C@@H]2O[C@H](C)C[C@H](N(C)C)[C@@H]2O)[C@](C)(O)C[C@@H](C)CN(C)[C@H](C)[C@@H](O)[C@]1(C)O`, the Potency result in [2], in assay [8] and in assay [3] was “inactive” throughout.

Values taken from PubChem BioAssay (NCATS).
